Source: PubChem BioAssay (Tox21)
Where “and” joins values, the source holds several entries; their conditions need not be identical. Equal entries are not always repeated. Results filed as inconclusive are left out. A call without a number means that no potency is given here. A structure can be active in one record and inactive in another. Calls of active or inactive are those of the source. Unless noted, the call rests on the fitted dose curve.

Experiments:
[1] = Nuclear factor erythroid 2-related factor 2/antioxidant responsive element (Nrf2/ARE) small molecule agonists: qHTS cell viability counter screen in human keratinocytes (AID 1919968; active means well fitted curve in the direction sought with a large enough effect in the repeat runs; an effect the other way counts as inactive or inconclusive; further: nearly all actives have a fitted effect of over 55% in size; further: potency means the concentration at half of the fitted maximal effect)
Procedure, shortened: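 Seed 1,500 KeratinoSens cells per well, then incubate 5 h at 37 C/5% CO2. Add compounds in DMSO and incubate 23 h. Add CellTiter-Fluor, wait 1 h and read fluorescence.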

[2] = Nuclear factor erythroid 2-related factor 2/antioxidant responsive element (Nrf2/ARE) small molecule agonists: luciferase reporter gene qHTS assay in human keratinocytes (AID 1919969); further: nearly all actives have a fitted effect of over 35% in size; further: potency means the concentration at half of the fitted maximal effect
[3] = target: Gonadotropin-releasing hormone receptor (Homo sapiens) (UniProt P30968); test: Human gonadotropin-releasing hormone receptor (GnRHR) small molecule agonists, calcium flux assay in GnRHR-HEK293 cells (AID 1920063); further: nearly all actives have a fitted effect of over 35% in size
Chain of Gonadotropin-releasing hormone receptor (Homo sapiens) (P30968 whole entry, looked up): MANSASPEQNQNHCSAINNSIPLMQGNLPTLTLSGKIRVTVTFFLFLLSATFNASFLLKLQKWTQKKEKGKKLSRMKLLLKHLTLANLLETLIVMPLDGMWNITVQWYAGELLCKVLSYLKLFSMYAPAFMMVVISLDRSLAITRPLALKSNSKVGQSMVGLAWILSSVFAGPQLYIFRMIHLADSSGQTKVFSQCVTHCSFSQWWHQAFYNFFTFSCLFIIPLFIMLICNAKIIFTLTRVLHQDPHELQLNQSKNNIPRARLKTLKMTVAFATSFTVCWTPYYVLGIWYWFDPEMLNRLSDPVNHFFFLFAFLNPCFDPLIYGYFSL
Procedure, shortened: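 Cells: HEK293 stably expressing human GnRHR. Steps: overnight (18 h) culture, 1 h calcium dye loading at 37 C, compound addition, kinetic fluorescence read at 480/540 nm. Each compound tested at 15 concentrations in triplicate.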

[4] = target: KiSS-1 receptor (Homo sapiens) (UniProt Q969F8); test: Human kisspeptin (KISS1R) small molecule agonists, calcium flux assay in KISS1R-HEK293 cells (AID 1920064; active means well fitted curve in the direction sought with a large enough effect in the repeat runs; an effect the other way counts as inactive or inconclusive)
Chain of KiSS-1 receptor (Homo sapiens) (Q969F8 whole entry, looked up): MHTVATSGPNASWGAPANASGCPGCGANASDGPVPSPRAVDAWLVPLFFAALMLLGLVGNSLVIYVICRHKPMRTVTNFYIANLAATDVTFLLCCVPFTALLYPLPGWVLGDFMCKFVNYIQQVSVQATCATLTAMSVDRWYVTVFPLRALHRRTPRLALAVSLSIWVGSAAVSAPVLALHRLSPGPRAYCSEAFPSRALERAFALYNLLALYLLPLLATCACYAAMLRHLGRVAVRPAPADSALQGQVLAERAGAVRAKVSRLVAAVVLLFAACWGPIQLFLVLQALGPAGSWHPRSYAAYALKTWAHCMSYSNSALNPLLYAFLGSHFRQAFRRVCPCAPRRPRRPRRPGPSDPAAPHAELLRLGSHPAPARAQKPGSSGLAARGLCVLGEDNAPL
Procedure, shortened: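 Cells plated and incubated 18 h; dye added, 1 h at 37 C; compounds in DMSO pinned in; signal read at 480/540 nm every second for 3 min. Each compound tested at 15 concentrations in triplicate.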

[5] = G protein-coupled receptor (GPCR) small molecule agonists, calcium flux assay: HEK293 wild type cell line counter screen (AID 1920065)
Procedure, shortened: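 Counter-screen of the Tox21 10K library for non-specific calcium release: dye-loaded cells received compounds in DMSO and were monitored by kinetic fluorescence (480/540 nm, 3 min). Fifteen concentrations, run in triplicate.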

[6] = p53 small molecule agonists, cell-based qHTS assay with human liver microsomes: qHTS cell viability counter screen (AID 1963579); further: nearly all actives have a fitted effect of over 45% in size; further: potency means the concentration at half of the fitted maximal effect
Procedure, shortened: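 Luminescent CellTiter-Glo read-out, 30 min at room temperature, gauged cytotoxicity in p53RE-bla cells exposed 16 h at 37 C to DMSO-dissolved compounds with metabolic activation by human liver microsomes and NADPH, each 0.5 mg/mL final.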

[7] = p53 small molecule agonists, cell-based qHTS assay with rat liver microsomes: qHTS cell viability counter screen (AID 1963580); further: nearly all actives have a fitted effect of over 45% in size; further: potency means the concentration at half of the fitted maximal effect
Procedure, shortened: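 In HCT-116 cells carrying a p53 response element-bla reporter, compounds were metabolically activated in situ by rat liver microsomes with NADPH over 16 h. Cell ATP content then served as the cytotoxicity measure.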

[8] = p53 small molecule agonists, cell-based qHTS assay: qHTS cell viability counter screen (AID 1963581); further: nearly all actives have a fitted effect of over 45% in size; further: potency means the concentration at half of the fitted maximal effect
Procedure, shortened: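 Cells: HCT-116 with p53 response element-driven beta-lactamase. Treatment: 16 h, 37 C, compounds in DMSO. Read: CellTiter-Glo luminescence after 30 min RT.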

[9] = target: 5-hydroxytryptamine receptor 2A (Homo sapiens) (UniProt P28223); test: 5-hydroxytryptamine receptor 2A (HTR2A) small molecule antagonists, cell-based qHTS assay (AID 1963586); further: nearly all actives have a fitted effect of over 45% in size
Chain of 5-hydroxytryptamine receptor 2A (Homo sapiens) (P28223 whole entry, looked up): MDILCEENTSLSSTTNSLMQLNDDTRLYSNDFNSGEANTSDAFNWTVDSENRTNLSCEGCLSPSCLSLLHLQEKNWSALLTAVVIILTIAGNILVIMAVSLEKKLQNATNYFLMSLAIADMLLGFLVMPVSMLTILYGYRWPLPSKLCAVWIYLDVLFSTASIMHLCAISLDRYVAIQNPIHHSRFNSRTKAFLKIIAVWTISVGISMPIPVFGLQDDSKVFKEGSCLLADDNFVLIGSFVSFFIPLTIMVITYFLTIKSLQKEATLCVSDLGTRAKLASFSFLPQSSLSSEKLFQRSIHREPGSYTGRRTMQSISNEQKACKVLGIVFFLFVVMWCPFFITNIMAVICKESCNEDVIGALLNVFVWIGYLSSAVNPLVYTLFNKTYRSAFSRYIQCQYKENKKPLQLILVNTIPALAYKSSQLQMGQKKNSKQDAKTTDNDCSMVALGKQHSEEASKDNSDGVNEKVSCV
Procedure, shortened: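 Antagonist-mode intracellular calcium assay: DOI (4 nM) added after 5 min compound pre-incubation at room temperature to dye-loaded HTR2A-CHO cells. Fluorescence followed for 3 min, sampled every second.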

[10] = target: 5-hydroxytryptamine receptor 2A (Homo sapiens) (UniProt P28223); test: 5-hydroxytryptamine receptor 2A (HTR2A) small molecule agonists, cell-based qHTS assay (AID 1963587); further: nearly all actives have a fitted effect of over 30% in size; further: potency means the concentration at half of the fitted maximal effect
Procedure, shortened: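 HTR2A-CHO cells, plated 18 h at 37 C/5% CO2, dye-loaded 1 h at 37 C; compounds in DMSO added by pin tool (agonist mode). Intracellular calcium flux read as kinetic fluorescence on FDSS over 2 min at 1 s intervals.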

[11] = target: Muscarinic acetylcholine receptor M1 (Homo sapiens) (UniProt P11229); test: Cholinergic receptor muscarinic 1 (CHRM1) small molecule antagonists, cell-based qHTS assay (AID 1963588); further: nearly all actives have a fitted effect of over 40% in size; further: potency means the concentration at half of the fitted maximal effect
Chain of Muscarinic acetylcholine receptor M1 (Homo sapiens) (P11229 whole entry, looked up): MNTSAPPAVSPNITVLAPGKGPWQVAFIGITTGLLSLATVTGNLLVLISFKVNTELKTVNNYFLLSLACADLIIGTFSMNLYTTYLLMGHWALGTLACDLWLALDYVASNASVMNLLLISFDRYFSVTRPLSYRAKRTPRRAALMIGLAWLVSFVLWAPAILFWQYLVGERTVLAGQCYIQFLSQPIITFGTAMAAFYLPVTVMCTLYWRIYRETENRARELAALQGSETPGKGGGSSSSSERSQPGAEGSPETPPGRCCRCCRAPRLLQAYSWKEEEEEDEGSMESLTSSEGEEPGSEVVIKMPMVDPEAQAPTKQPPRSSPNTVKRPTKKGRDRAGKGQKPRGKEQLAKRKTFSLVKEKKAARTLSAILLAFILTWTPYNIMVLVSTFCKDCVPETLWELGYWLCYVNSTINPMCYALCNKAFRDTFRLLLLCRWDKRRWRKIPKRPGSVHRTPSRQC
Procedure, shortened: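 CHRM1-CHO calcium-flux assay, antagonist mode. Cells were seeded 18 h, dye-loaded 1 h at 37 C and given compound for 5 min at RT, then acetylcholine was added at 50nM. FDSS fluorescence was read 3 min; 15 concentrations, three runs.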

[12] = target: Muscarinic acetylcholine receptor M1 (Homo sapiens) (UniProt P11229); test: Cholinergic receptor muscarinic 1 (CHRM1) small molecule agonists, cell-based qHTS assay (AID 1963589); further: nearly all actives have a fitted effect of over 35% in size
Procedure, shortened: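 Agonist-mode qHTS in CHO cells stably carrying human muscarinic M1. Intracellular calcium is tracked by fluorescence every second after compound transfer; each compound runs at 15 concentrations in three independent runs.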

[13] = cAMP Responsive Elements (CRE) small molecule agonists, cell-based qHTS assay (AID 1963590); further: potency means the concentration at half of the fitted maximal effect
Procedure, shortened: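 Agonist mode qHTS in CRE-bla HEK 293T cells: compounds dosed from DMSO for 3 h at 37 C/5% CO2, followed by LiveBLAzer B/G FRET substrate for 2 h at room temperature.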

[14] = target: Beta-2 adrenergic receptor (Homo sapiens) (UniProt P07550); test: Adrenergic beta2 receptor (ADRB2) small molecule antagonists, cell-based qHTS assay (AID 1963592); further: series mostly up to about 92 µM; nearly all actives have a fitted effect of over 50% in size
Chain of Beta-2 adrenergic receptor (Homo sapiens) (P07550 whole entry, looked up): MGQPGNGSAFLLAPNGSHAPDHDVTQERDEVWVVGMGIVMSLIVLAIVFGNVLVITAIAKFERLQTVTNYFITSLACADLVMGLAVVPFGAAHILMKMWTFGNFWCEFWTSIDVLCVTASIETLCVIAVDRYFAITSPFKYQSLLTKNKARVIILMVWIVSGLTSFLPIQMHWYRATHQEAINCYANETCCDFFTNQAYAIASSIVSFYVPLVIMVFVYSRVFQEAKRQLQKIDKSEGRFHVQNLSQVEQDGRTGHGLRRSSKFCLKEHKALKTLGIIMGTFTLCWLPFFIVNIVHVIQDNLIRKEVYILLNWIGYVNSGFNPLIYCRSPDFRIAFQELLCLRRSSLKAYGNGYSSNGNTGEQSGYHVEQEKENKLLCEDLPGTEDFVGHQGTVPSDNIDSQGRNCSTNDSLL
Procedure, shortened: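 Cells (CHO, stable ADRB2 overexpression) incubated 18-20hr at 37C; compounds added from DMSO; agonist mix (1nM isoproterenol, 100uM IBMX, 25uM Ro-20-1724) added; 0.5hr RT; d2-cAMP and anti-cAMP-cryptate added; 1hr RT; 665/615 nm read.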

[15] = target: Beta-2 adrenergic receptor (Homo sapiens) (UniProt P07550); test: Adrenergic beta2 receptor (ADRB2) small molecule agonists, cell-based qHTS assay (AID 1963593);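 further: CHO cells stably overexpressing human ADRB2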
Procedure, shortened: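 CHO cells stably over-expressing ADRB2 were plated overnight at 37C, then dosed with compounds plus a stimulation mix containing 100uM IBMX and 25uM Ro-20-1724 for 0.5hr at room temperature. cAMP was measured by HTRF competition, 1hr.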

[16] = target: D(2) dopamine receptor (Homo sapiens) (UniProt P14416); test: Dopamine D2 receptor (DRD2) small molecule agonists, cell-based qHTS assay (AID 1963594); further: nearly all actives have a fitted effect of over 35% in size
Chain of D(2) dopamine receptor (Homo sapiens) (P14416 whole entry, looked up): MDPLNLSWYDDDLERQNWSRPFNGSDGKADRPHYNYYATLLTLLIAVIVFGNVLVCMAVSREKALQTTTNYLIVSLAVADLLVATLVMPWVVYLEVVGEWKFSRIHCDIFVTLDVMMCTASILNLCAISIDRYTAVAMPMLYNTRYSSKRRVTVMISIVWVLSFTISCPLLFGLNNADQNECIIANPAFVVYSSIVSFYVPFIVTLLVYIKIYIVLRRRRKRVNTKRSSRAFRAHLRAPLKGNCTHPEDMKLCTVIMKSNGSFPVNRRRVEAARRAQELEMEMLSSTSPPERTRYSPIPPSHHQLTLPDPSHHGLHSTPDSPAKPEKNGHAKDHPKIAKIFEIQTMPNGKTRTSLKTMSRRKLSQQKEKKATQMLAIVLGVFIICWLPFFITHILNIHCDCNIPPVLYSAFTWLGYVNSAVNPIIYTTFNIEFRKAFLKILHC
Procedure, shortened: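 HEK293 cells stably expressing DRD2 were cultured 24 h at 37 C, then given Ro20-1724 (0.1 mM final) and compounds for 10 min at room temperature. NKH477 (200nM) was then added for 30 min. cAMP was read by HTRF.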

[17] = target: D(2) dopamine receptor (Homo sapiens) (UniProt P14416); test: Dopamine D2 receptor (DRD2) small molecule antagonists, cell-based qHTS assay (AID 1963595; active means well fitted inhibition curve with a large enough effect in the signal ratio in the repeat runs, with a control signal flat; the % refers to the signal ratio; further: potency means the concentration at half of the fitted maximal effect)
Procedure, shortened: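 Stable D2 receptor HEK293 line, 24 h after seeding. Compound preincubated 10 min, then quinpirole (12 nM) with forskolin analogue NKH477 (200 nM), 30 min, room temperature. Detection by time-resolved FRET of cAMP.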

[18] = cAMP Responsive Elements (CRE) small molecule antagonists, cell-based qHTS assay (AID 1963591; active means well fitted inhibition curve with a large enough effect in the signal ratio in the repeat runs, not every such curve was filed as active; the % refers to the signal ratio)
Procedure, shortened: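 Antagonist mode: test compounds are co-incubated with the adenylyl cyclase activator NKH477 (0.25 uM final) on CRE-bla HEK293T cells for 3 h at 37 °C, followed by LiveBLAzer substrate loading.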

Structure (SMILES)	Potency [1]	Potency [2]	Potency [3]	Potency [4]	Potency [5]	Potency [6]	Potency [7]	Potency [8]	Potency [9]	Potency [10]	Potency [11]	Potency [12]	Potency [13]	Potency [14]	Potency [15]	Potency [16]	Potency [17]	Potency [18]
CC(C)=C[C@@H]1[C@@H](C(=O)OCc2coc(Cc3ccccc3)c2)C1(C)C	inactive	inactive	inactive	inactive	inactive	inactive	inactive	inactive	inactive	inactive	inactive	inactive	inactive	inactive	inactive	inactive	inactive	
CC(C)COC(=O)c1ccccc1C(=O)OCC(C)C	inactive	inactive	inactive	inactive	inactive	inactive	inactive	inactive	inactive	5.5 µM (active) and inactive	inactive		inactive	inactive	inactive	inactive	inactive	inactive
CC(C)(C)c1ccccc1O	inactive	inactive	inactive	inactive	inactive	inactive	inactive	inactive	inactive	inactive	inactive	inactive	inactive	inactive		inactive	inactive	inactive
O=C(CCl)c1ccc(Cl)cc1Cl	inactive and 11.9 µM (active)	60.8 µM (active) and 11.9 µM (active)	inactive	inactive	inactive	inactive	inactive	inactive	inactive	inactive	inactive	inactive	inactive	inactive		inactive	inactive	inactive
CCCN(CCOc1c(Cl)cc(Cl)cc1Cl)C(=O)n1ccnc1	inactive	inactive	inactive	inactive	inactive	inactive	inactive	inactive	inactive	inactive	inactive	inactive	27.9 µM (active) and 48.6 µM (active)	inactive		inactive		inactive
CNC(=O)Oc1ccccc1OC(C)C	inactive	inactive	inactive	inactive	inactive	inactive	inactive	inactive	inactive	inactive	inactive	inactive	inactive	inactive	inactive	inactive	inactive	inactive
CC1CC(=O)O1 (configuration not stated)	inactive	inactive	inactive	inactive	inactive	inactive	inactive	inactive	inactive	inactive	inactive	inactive	inactive	inactive		inactive	inactive	inactive
N#Cc1cccnc1	inactive	inactive	inactive	inactive	inactive	inactive	inactive	inactive	inactive	inactive	inactive		inactive	inactive			inactive	
Clc1cccc(Cl)c1	inactive	inactive	inactive	inactive	inactive	inactive	inactive	inactive	inactive	inactive	inactive	inactive	inactive	inactive	inactive	inactive	inactive	inactive
Cc1ccc([N+](=O)[O-])cc1C	inactive	inactive	inactive	inactive	inactive	inactive	inactive	inactive	inactive	inactive	inactive	inactive	inactive		inactive	inactive	inactive	inactive
Clc1ccccc1-c1nnc(-c2ccccc2Cl)nn1	inactive	19.2 µM (active) and 5.43 µM (active)	inactive	inactive	inactive	inactive	inactive	inactive	inactive	inactive	inactive	inactive	inactive	inactive	inactive	inactive	inactive	inactive
CC[n+]1ccccc1	inactive	inactive	inactive	inactive	inactive	inactive	inactive	inactive	inactive	inactive	inactive	inactive	inactive	inactive	inactive		inactive	inactive
NN=C(N)N	inactive	inactive	inactive	inactive	inactive	inactive	inactive	inactive	inactive	inactive	inactive	inactive	inactive	inactive	inactive	inactive	inactive	inactive
CCCn1cc[n+](C)c1	inactive	inactive	inactive	inactive	inactive	inactive	inactive	inactive	inactive	inactive	inactive	inactive		inactive	inactive	inactive	inactive	inactive
O=c1nc(O)n(Cl)c(=O)n1Cl	inactive	inactive	inactive	inactive	inactive	inactive	inactive	inactive	inactive	inactive	inactive	inactive	inactive	inactive	inactive	inactive	inactive	inactive
CCCCN(CCCC)SN(C)C(=O)Oc1cccc2c1OC(C)(C)C2	inactive	24.7 µM (active) and 54.5 µM (active)	inactive	inactive	inactive	inactive	inactive	inactive	inactive	inactive	inactive	inactive		inactive	inactive	inactive	inactive	inactive

Structure (SMILES)	Potency [1]	Potency [2]	Potency [3]	Potency [4]	Potency [5]	Potency [6]	Potency [7]	Potency [8]	Potency [9]	Potency [10]	Potency [11]	Potency [12]	Potency [13]	Potency [14]	Potency [15]	Potency [16]	Potency [17]	Potency [18]
CCCC[N+]1(C)CCCCC1	inactive	inactive	inactive	inactive	inactive	inactive	inactive	inactive	inactive	inactive	inactive	inactive	inactive	inactive	inactive	inactive	inactive	inactive
Cc1ccc(N)c(C)c1	inactive	inactive	inactive	inactive	inactive	inactive	inactive	inactive	inactive	inactive	inactive	inactive	inactive	inactive			inactive	inactive
Cc1cc(Cl)ccc1N	inactive	inactive	inactive	inactive	inactive	inactive	inactive	inactive	inactive	inactive	inactive	inactive	inactive	inactive	inactive	inactive	inactive	inactive
O=c1[nH]c(=O)n(Cl)c(=O)n1Cl	inactive	inactive	inactive	inactive	inactive	inactive	inactive	inactive	inactive	inactive	inactive	inactive	inactive	inactive		inactive	inactive	inactive
Cc1cc(C)cc(C)c1	inactive	inactive	inactive	inactive	inactive	inactive	inactive	inactive	inactive	inactive	inactive	inactive	inactive	inactive		inactive	inactive	inactive
CN(C)[C@@H]1C(=O)C(C(N)=O)=C(O)[C@@]2(O)C(=O)C3=C(O)c4c(O)cccc4[C@@](C)(O)[C@H]3[C@H](O)[C@@H]12	inactive	inactive	inactive	inactive	inactive	inactive	inactive	inactive	inactive	inactive	inactive	inactive	inactive	inactive	inactive	inactive	inactive	inactive
CCNc1nc(NC(C)C)nc(SC)n1	inactive	inactive	inactive	inactive	inactive	inactive	inactive	inactive	inactive	inactive	inactive	inactive	inactive	inactive		inactive	inactive	inactive
CN(C)c1nc(=O)n(C2CCCCC2)c(=O)n1C	inactive	inactive	inactive	inactive	inactive	inactive	inactive	inactive	inactive	inactive	inactive	inactive		inactive	inactive	inactive	inactive	inactive
O=C(O)c1cc(Oc2ccc(C(F)(F)F)cc2Cl)ccc1[N+](=O)[O-]	inactive	inactive	inactive	inactive	inactive	inactive	inactive	inactive	inactive	inactive	inactive	inactive		inactive		inactive	inactive	inactive
O=C(O)COc1cc(Cl)c(Cl)cc1Cl	inactive	inactive	inactive	inactive	inactive	inactive	inactive	inactive	inactive	inactive	inactive	inactive		inactive		inactive	inactive	
Nc1c(Cl)cc([N+](=O)[O-])cc1Cl	inactive	inactive	inactive	inactive	inactive	inactive	inactive	inactive	inactive	inactive	inactive	inactive	inactive	inactive	inactive	inactive	inactive	inactive
CCN(CC)C(=S)S	27.5 µM (active) and 7.65 µM (active) and 13.7 µM (active)	inactive	inactive	inactive	inactive	29.1 µM (active) and inactive	inactive	inactive	inactive	inactive	inactive		inactive	inactive	inactive	inactive	inactive	inactive
ClC(Cl)c1ccccc1	inactive	inactive	inactive	inactive	inactive	inactive	inactive	inactive	inactive	inactive	inactive	inactive	inactive	inactive	inactive	inactive	inactive	inactive
CCCC[n+]1ccccc1C	inactive	inactive	inactive	inactive	inactive	inactive	inactive	inactive	inactive	inactive	inactive	inactive		inactive	inactive	inactive	inactive	inactive
CCCCCCCC[N+](C)(CCCCCCCC)CCCCCCCC	5.44 µM (active) and 6.87 µM (active) and 15.4 µM (active)	inactive	inactive	inactive	inactive	5.75 µM (active) and 6.47 µM (active) and 25.7 µM (active)	14.4 µM (active) and inactive and 40.8 µM (active)	9.11 µM (active) and 2.58 µM (active) and 20.4 µM (active)	inactive	inactive	5.93 µM (active) and inactive and 6.67 µM (active)	inactive		inactive		inactive	54.4 µM (active) and inactive and 17.2 µM (active)	
